Laboratory results published in PubChem BioAssay AID1159580 (chemical genetic matrix, 2015).
Among all 5,500 compounds or so, about 2,000 (36%) were called active. Not shown: some 18% with an inconclusive outcome. Rule as the data show it: active = normalized growth mostly below about 0.91 (no sharp cut-off); inconclusive = no clear call, values can overlap the other calls; inactive = mostly above about 0.92. The list shows a part of the results.

Test: chemical genetic growth profiling, strain panel (AID 1159580);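 also: tested at 20 µM; growth read once vehicle control cultures reached saturation at 30 °C; 1 = growth at the plate median or of vehicle wells; lower values mean less growth of the strain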
Settings: growth OD

Measured: normalized growth

CC(=O)NC(=O)/C(C#N)=C/N1CCN(Cc2ccccc2)CC1
inactive: S. cerevisiae deletion strains, locus YAL013W, strain DEP1, active compounds read low 0.987 | S. cerevisiae deletion strains, locus YBR229C, strain ROT2, active compounds read low 0.989 | S. cerevisiae deletion strains, locus YDL101C, strain DUN1, active compounds read low 1.01 | S. cerevisiae deletion strains, locus YDL134C, strain PPH21, active compounds read low 1.01 | S. cerevisiae deletion strains, locus YDR150W, strain NUM1, active compounds read low 0.969 | S. cerevisiae deletion strains, locus YEL061C, strain CIN8, active compounds read low 0.996 | S. cerevisiae deletion strains, locus YGR078C, strain PAC10, active compounds read low 0.994 | S. cerevisiae deletion strains, locus YHR030C, strain SLT2, active compounds read low 0.947 | S. cerevisiae deletion strains, locus YHR087W, strain rtc3, active compounds read low 0.994 | S. cerevisiae deletion strains, locus YJR043C, strain POL32, active compounds read low 0.976 | S. cerevisiae deletion strains, locus YJR075W, strain HOC1, active compounds read low 1.01 | S. cerevisiae deletion strains, locus YKL190W, strain CNB1, active compounds read low 1 | S. cerevisiae deletion strains, locus YLR039C, strain RIC1, active compounds read low 1.01 | S. cerevisiae deletion strains, locus YLR058C, strain SHM2 (second series), active compounds read low 0.988 | S. cerevisiae deletion strains, locus YLR085C, strain ARP6, active compounds read low 1.07 | S. cerevisiae deletion strains, locus YLR262C, strain YPT6, active compounds read low 0.982 | S. cerevisiae deletion strains, locus YML094W, strain GIM5, active compounds read low 1.01 | S. cerevisiae deletion strains, locus YMR219W, strain ESC1, active compounds read low 1 | S. cerevisiae deletion strains, locus YMR263W, strain SAP30, active compounds read low 0.997 | S. cerevisiae deletion strains, locus YMR307W, strain GAS1, active compounds read low 1.11 | S. cerevisiae deletion strains, locus YNL128W, strain TEP1, active compounds read low 0.981 | S. cerevisiae deletion strains, locus YNL153C, strain GIM3, active compounds read low 0.977 | S. cerevisiae deletion strains, locus YNL298W, strain CLA4 (second series), active compounds read low 0.95 | S. cerevisiae deletion strains, locus YNL322C, strain KRE1, active compounds read low 0.991 | S. cerevisiae deletion strains, locus YNR030W, strain Alg12, active compounds read low 0.987 | S. cerevisiae deletion strains, locus YPL055C, strain LGE1, active compounds read low 1.05 | S. cerevisiae deletion strains, locus YPL241C, strain CIN2, active compounds read low 0.989 | S. cerevisiae deletion strains, locus YPR135W, strain CTF4, active compounds read low 0.886 | S. cerevisiae strains, strain wild type, active compounds read low 0.974
